Assay results taken from PubChem BioAssay AID1159580 (chemical genetic matrix, 2015).
Screen size: about 5,500 compounds; about 2,000 (36%) were called active. Not shown: some 18% with an inconclusive outcome. Rule as the data show it: active = normalized growth mostly below about 0.91 (no sharp cut-off); inconclusive = no clear call, values can overlap the other calls; inactive = mostly above about 0.92. The list shows a part of the results.

Assay: chemical genetic growth profiling, strain panel (AID 1159580);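 also: tested at 20 µM; growth read once vehicle control cultures reached saturation at 30 °C; 1 = growth at the plate median or of vehicle wells; lower values mean less growth of the strain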
Conditions: growth OD

Measured: normalized growth

COc1cc2c(cc1OC)C(=O)OC2
inactive: S. cerevisiae deletion strains, locus YJR075W, strain HOC1, stronger effect = lower value 1.01 | S. cerevisiae deletion strains, locus YKL009W, strain mrt4, stronger effect = lower value 1.05 | S. cerevisiae deletion strains, locus YKL068W, stronger effect = lower value 1 | S. cerevisiae deletion strains, locus YKL085W, strain MDH1 (second series), stronger effect = lower value 1.01 | S. cerevisiae deletion strains, locus YKL085W, strain MDH1, stronger effect = lower value 1.01 | S. cerevisiae deletion strains, locus YKL160W, strain elf1, stronger effect = lower value 0.994 | S. cerevisiae deletion strains, locus YKL190W, strain CNB1, stronger effect = lower value 1 | S. cerevisiae deletion strains, locus YKR001C, strain vps1, stronger effect = lower value 1.01 | S. cerevisiae deletion strains, locus YKR026C, strain gcn3, stronger effect = lower value 0.992 | S. cerevisiae deletion strains, locus YKR091W, strain srl3, stronger effect = lower value 0.996 | S. cerevisiae deletion strains, locus YLL001W, strain dnm1, stronger effect = lower value 0.996 | S. cerevisiae deletion strains, locus YLL026W, stronger effect = lower value 0.991 | S. cerevisiae deletion strains, locus YLL041C, strain sdh2, stronger effect = lower value 1 | S. cerevisiae deletion strains, locus YLR027C, strain aat2, stronger effect = lower value 1 | S. cerevisiae deletion strains, locus YLR039C, strain RIC1, stronger effect = lower value 1.02 | S. cerevisiae deletion strains, locus YLR058C, strain SHM2, stronger effect = lower value 1.01 | S. cerevisiae deletion strains, locus YLR102C, strain apc9, stronger effect = lower value 1 | S. cerevisiae deletion strains, locus YLR113W, strain HOG1, stronger effect = lower value 0.971 | S. cerevisiae deletion strains, locus YLR221C, strain rsa3, stronger effect = lower value 1.01 | S. cerevisiae deletion strains, locus YLR258W, strain gsy2, stronger effect = lower value 0.992 | S. cerevisiae deletion strains, locus YLR262C, strain YPT6 (second series), stronger effect = lower value 1.02 | S. cerevisiae deletion strains, locus YLR262C, strain YPT6, stronger effect = lower value 1.02 | S. cerevisiae deletion strains, locus YLR268W, strain sec22, stronger effect = lower value 0.979 | S. cerevisiae deletion strains, locus YLR320W, strain mms22, stronger effect = lower value 0.995 | S. cerevisiae deletion strains, locus YLR330W, strain CHS5, stronger effect = lower value 1.01 | S. cerevisiae deletion strains, locus YLR342W, strain FKS1 (second series), stronger effect = lower value 1.07 | S. cerevisiae deletion strains, locus YLR342W, strain FKS1, stronger effect = lower value 0.999 | S. cerevisiae deletion strains, locus YLR357W, strain rsc2, stronger effect = lower value 0.96 | S. cerevisiae deletion strains, locus YLR370C, strain arc18, stronger effect = lower value 0.997 | S. cerevisiae deletion strains, locus YLR371W, strain rom2, stronger effect = lower value 1.01 | S. cerevisiae deletion strains, locus YLR384C, strain iki3, stronger effect = lower value 0.988 | S. cerevisiae deletion strains, locus YLR418C, strain cdc73, stronger effect = lower value 0.925 | S. cerevisiae deletion strains, locus YML016C, strain PPZ1, stronger effect = lower value 1 | S. cerevisiae deletion strains, locus YML032C, strain rad52, stronger effect = lower value 1.01 | S. cerevisiae deletion strains, locus YML120C, strain ndi1, stronger effect = lower value 1.01 | S. cerevisiae deletion strains, locus YML124C, strain tub3, stronger effect = lower value 0.994 | S. cerevisiae deletion strains, locus YMR058W, strain fet3, stronger effect = lower value 0.999 | S. cerevisiae deletion strains, locus YMR078C, strain ctf18, stronger effect = lower value 1 | S. cerevisiae deletion strains, locus YMR125W, strain sto1, stronger effect = lower value 0.984 | S. cerevisiae deletion strains, locus YMR129W, stronger effect = lower value 0.992 | S. cerevisiae deletion strains, locus YMR205C, strain PFK2, stronger effect = lower value 1.01 | S. cerevisiae deletion strains, locus YMR223W, strain ubp8, stronger effect = lower value 1.02 | S. cerevisiae deletion strains, locus YMR231W, strain pep5, stronger effect = lower value 0.99 | S. cerevisiae deletion strains, locus YMR263W, strain SAP30, stronger effect = lower value 0.994 | S. cerevisiae deletion strains, locus YMR307W, strain GAS1, stronger effect = lower value 1.09 | S. cerevisiae deletion strains, locus YNL067W, strain RPL9B, stronger effect = lower value 0.997 | S. cerevisiae deletion strains, locus YNL071W, strain lat1, stronger effect = lower value 0.995 | S. cerevisiae deletion strains, locus YNL128W, strain TEP1, stronger effect = lower value 0.99 | S. cerevisiae deletion strains, locus YNL153C, strain GIM3, stronger effect = lower value 0.978 | S. cerevisiae deletion strains, locus YNL183C, strain NPR1, stronger effect = lower value 0.987 | S. cerevisiae deletion strains, locus YNL209W, strain ssb2, stronger effect = lower value 0.979 | S. cerevisiae deletion strains, locus YNL233W, strain BNI4, stronger effect = lower value 0.992 | S. cerevisiae deletion strains, locus YNL248C, strain rpa49, stronger effect = lower value 0.978 | S. cerevisiae deletion strains, locus YNL250W, strain rad50, stronger effect = lower value 0.995 | S. cerevisiae deletion strains, locus YNL271C, strain bni1, stronger effect = lower value 1 | S. cerevisiae deletion strains, locus YNL298W, strain CLA4, stronger effect = lower value 1.02 | S. cerevisiae deletion strains, locus YNL307C, strain MCK1, stronger effect = lower value 1.02 | S. cerevisiae deletion strains, locus YNL322C, strain KRE1 (second series), stronger effect = lower value 0.996 | S. cerevisiae deletion strains, locus YNL322C, strain KRE1, stronger effect = lower value 1.01 | S. cerevisiae deletion strains, locus YNR049C, strain mso1, stronger effect = lower value 1 | S. cerevisiae deletion strains, locus YNR052C, strain pop2, stronger effect = lower value 1.01 | S. cerevisiae deletion strains, locus YOL006C, strain TOP1, stronger effect = lower value 0.996 | S. cerevisiae deletion strains, locus YOL012C, strain htz1 0.744 | S. cerevisiae deletion strains, locus YOL147C, strain pex11, stronger effect = lower value 1 | S. cerevisiae deletion strains, locus YOR001W, strain rrp6, stronger effect = lower value 0.993 | S. cerevisiae deletion strains, locus YOR061W, strain CKA2, stronger effect = lower value 1 | S. cerevisiae deletion strains, locus YOR069W, strain VPS5, stronger effect = lower value 1.01 | S. cerevisiae deletion strains, locus YOR070C, strain gyp1, stronger effect = lower value 0.984 | S. cerevisiae deletion strains, locus YOR080W, strain dia2, stronger effect = lower value 1.01 | S. cerevisiae deletion strains, locus YOR083W, strain WHI5, stronger effect = lower value 0.996 | S. cerevisiae deletion strains, locus YOR106W, strain vam3, stronger effect = lower value 0.99 | S. cerevisiae deletion strains, locus YOR136W, strain idh2, stronger effect = lower value 1 | S. cerevisiae deletion strains, locus YOR144C, strain elg1, stronger effect = lower value 1 | S. cerevisiae deletion strains, locus YOR184W, strain ser1, stronger effect = lower value 1.04 | S. cerevisiae deletion strains, locus YOR231W, strain MKK1, stronger effect = lower value 0.991 | S. cerevisiae deletion strains, locus YOR265W, strain rbl2, stronger effect = lower value 1.01 | S. cerevisiae deletion strains, locus YOR270C, strain vph1, stronger effect = lower value 0.971 | S. cerevisiae deletion strains, locus YOR290C, strain snf2, stronger effect = lower value 1.01 | S. cerevisiae deletion strains, locus YOR316C, strain cot1, stronger effect = lower value 1.01 | S. cerevisiae deletion strains, locus YPL051W, strain arl3, stronger effect = lower value 0.994 | S. cerevisiae deletion strains, locus YPL055C, strain LGE1, stronger effect = lower value 0.973 | S. cerevisiae deletion strains, locus YPL078C, strain atp4, stronger effect = lower value 1.01 | S. cerevisiae deletion strains, locus YPL106C, strain sse1, stronger effect = lower value 0.901 | S. cerevisiae deletion strains, locus YPL240C, strain hsp82, stronger effect = lower value 0.988 | S. cerevisiae deletion strains, locus YPL241C, strain CIN2, stronger effect = lower value 1 | S. cerevisiae deletion strains, locus YPL256C, strain CLN2, stronger effect = lower value 1 | S. cerevisiae deletion strains, locus YPR119W, strain clb2, stronger effect = lower value 0.995 | S. cerevisiae deletion strains, locus YPR141C, strain kar3, stronger effect = lower value 1 | S. cerevisiae deletion strains, locus YPR163C, strain tif3, stronger effect = lower value 0.989 | S. cerevisiae deletion strains, locus YPR167C, strain met16, stronger effect = lower value 1 | S. cerevisiae deletion strains, strain wtn01, stronger effect = lower value 1 | S. cerevisiae strains, strain wild type, stronger effect = lower value 1.01
